Pol kappa inh-1: blocks human DNA polymerase kappa activity; 400,000 tested, 0.53% active; Q9UBT6; purified Pol kappa, fluorescent DNA synthesis assay, 10 min; Potency, µM (top dose mostly 107 µM), most hits filed as inhibitors; AID 588579
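Activity was followed as the change in fluorescence between reads at 0 and 10 min after starting the reaction with 50 nM substrate. Beforehand, 10 nM polymerase had been preincubated with compound for 15 min at room temperature.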
KAT2A inh: GCN5L2 (KAT2A) acetyltransferase inhibition. 390,000 tested, 0.21% active. AID 504327. GCN5L2 HAT assay, ThioGlo1 CoA-SH fluorescence. Potency, µM (top dose mostly 58.9 µM), usual class: inhibitors
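ThioGlo1-coupled HAT assay: 20nM GCN5L2, 70uM acetyl-CoA, 75uM H3(1-25) peptide, pH 7.5. Fluorescence read at 340/540nm at start and after 20 min at room temperature.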
Pol iota inh: inhibitors of human DNA polymerase iota. Pol iota fluorescent replication assay, 10 min. Potency, µM (highest dose often 115 µM), hits mostly inhibitors. Q9UNA4. 390,000 tested, 1% active
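Fluorescent replication assay read twice, at 0 min and 10 min after adding 50 nM (final) substrate. Enzyme (10 nM) and compounds were first incubated 15 min at room temperature; enzyme-free buffer wells were negative controls.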
Pol beta inh-1: DNA polymerase beta (human) inhibition; Potency, µM (titrated, usually from 114 µM), hits mostly inhibitors; Pol beta primer extension/strand displacement, fluorescence kinetic; P06746; AID 485314; 340,000 tested, 1.3% active
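10 nM enzyme + cpd, 15 min RT; start with substrate 50 nM final; read 0 min and after 10 min RT. Corrected, normalized data; 4-parameter Hill curve fit.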
Pol eta inh-1: inhibitors of human DNA polymerase eta. Q9Y253. Potency, µM (series often up to 114 µM), hits mostly inhibitors. 390,000 tested, 1.2% active. recombinant Pol eta, fluorescent DNA replication assay
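Pol eta (10 nM) was preincubated with compounds for 15 min at room temperature, after which fluorescent replication substrate (50 nM final) was added to start the reaction. Fluorescence was read kinetically at 0 and 10 min.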
GLS inhibitor: inhibitors of human glutaminase (GLS) | AID 624170 | GLS enzymatic activity, qHTS titration | 410,000 tested, 0.21% active | Potency, µM (top dose mostly 45.5 µM), usual class: inhibitors
Target sequence (O94925 whole entry, looked up): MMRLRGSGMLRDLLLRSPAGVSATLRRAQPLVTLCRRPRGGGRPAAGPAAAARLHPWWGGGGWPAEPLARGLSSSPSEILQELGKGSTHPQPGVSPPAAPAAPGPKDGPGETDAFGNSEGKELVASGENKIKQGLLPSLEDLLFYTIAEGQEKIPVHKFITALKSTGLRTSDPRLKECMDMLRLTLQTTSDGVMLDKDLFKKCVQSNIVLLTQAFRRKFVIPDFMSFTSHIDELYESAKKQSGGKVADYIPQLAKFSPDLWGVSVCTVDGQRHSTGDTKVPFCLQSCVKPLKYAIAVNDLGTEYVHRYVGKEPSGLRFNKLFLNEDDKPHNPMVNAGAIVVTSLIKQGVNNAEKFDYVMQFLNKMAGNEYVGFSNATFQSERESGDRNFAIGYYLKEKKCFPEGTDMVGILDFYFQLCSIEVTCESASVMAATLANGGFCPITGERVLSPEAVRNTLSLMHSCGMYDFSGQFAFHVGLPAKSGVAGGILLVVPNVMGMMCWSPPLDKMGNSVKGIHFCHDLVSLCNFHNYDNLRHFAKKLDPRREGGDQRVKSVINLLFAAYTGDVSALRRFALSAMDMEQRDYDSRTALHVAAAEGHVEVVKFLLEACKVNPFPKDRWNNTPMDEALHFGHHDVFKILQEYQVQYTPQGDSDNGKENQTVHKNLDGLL
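Compounds were pin-transferred onto hKGA, after which L-glutamine (1 mM solution) and a detection mix of glutamate oxidase, HRP and Amplex Red were added. Initial and 30 min RT fluorescence reads were collected.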
Pol beta inh-2: Inhibitors of human DNA polymerase beta, hit validation; shares compounds with Pol beta inh-1; Pol beta primer extension/strand displacement, fluorescence kinetic; Potency, µM, most hits filed as inhibitors; 250 tested, 87% active; AID 540280; calls by dose curve
Klenow inh: counter-screen for DNA polymerase beta inhibitors: Klenow fragment inhibition; shares compounds with Pol beta inh-1; Klenow exo- polymerase counter-screen, fluorescent DNA substrate; activity change, negative = inhibition, % at 57.1 µM; 250 tested, under 10 active; AID 540300
HIV RT inh: HIV-1 RT inhibition, pol beta selectivity check. shares compounds with Pol beta inh-1. HIV-1 RT polymerase activity, counter-screen. activity % (negative = inhibition, positive = activation), % at 57.1 µM. 250 tested, under 10 active. AID 540301
POLB valid: validation of human DNA polymerase beta inhibitors | shares compounds with Pol beta inh-1 | radiolabeled primer extension gel assay, phosphorimager | inhibition, % at 10 µM | 110 tested, 91% active | AID 540325;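 active = inhibition at 10 µM of 30% or more; inconclusive = no clear call, values can overlap the other calls; inactive = inhibition at 10 µM under 30%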
Pol iota confirm: Human Pol iota inhibitor confirmatory assay. Potency, µM, actives largely listed as inhibitors. shares compounds with Pol kappa inh-1. 1,500 tested, 77% active. Pol iota primer extension, TAMRA/BHQ fluorescence. AID 720496
Pol kappa inh-2: Pol kappa (human) inhibition, cherry-pick confirmation. shares compounds with Pol eta inh-1. purified Pol-kappa, fluorescent strand-displacement substrate. Potency, µM, most hits filed as inhibitors. 920 tested, 76% active
Pol eta inh-2: Pol eta (human) inhibition, cherry-pick confirmation; 2,600 tested, 64% active; AID 720502; shares compounds with Pol eta inh-1; Pol eta primer extension, TAMRA/BHQ fluorescence, 10 min; Potency, µM, actives largely listed as inhibitors
A number is an active result; i = inactive; ? = inconclusive; nt = no result shown. Hits are enriched below; roughly 2.4% of the tested compounds scored in any of these assays. Unless noted, calls come from the whole dose curve; as a rule, active = well fitted curve in the direction sought with a large enough effect; inconclusive = small, poorly fitted or top-dose-only effect, or another doubt; inactive = no such curve, though single readings can be large; an effect the other way counts as inactive or inconclusive.

SMILES	Pol kappa inh-1	KAT2A inh	Pol iota inh	Pol beta inh-1	Pol eta inh-1	GLS inhibitor	Pol beta inh-2	Klenow inh	HIV RT inh	Pol iota confirm	Pol eta inh-2	others
COc1ccc(NC(=O)c2cc(-c3ccco3)nc3ccccc23)cc1S(=O)(=O)N1CCOCC1	40µM	?	?	2µM	16µM	?	10	i	i	15	17
COc1ccc(N(C(=O)COc2ccc(Br)cc2)S(=O)(=O)c2ccc(C)cc2)cc1	i	i	i	i	i	i	nt	nt	nt	nt	nt
O=C(COC(=O)c1ccc(S(=O)(=O)NCc2ccco2)cc1)Nc1ccc(Cl)cn1	79µM	i	22µM	16µM	20µM	i	22	i	i	nt	76	POLB valid=100
O=C(COC(=O)c1ccco1)NCc1ccco1	i	i	i	i	i	i	nt	nt	nt	nt	nt
COc1cc(C2Nc3ccccc3C(=O)N2Cc2ccco2)cc(OC)c1OC (stereo not given)	i	nt	?	nt	nt	nt	nt	nt	nt	nt	nt
COC(=O)c1c(NC(=O)COC(=O)c2ccc(NC(=O)CC#N)cc2)sc2c1CCCCC2	50µM	i	14µM	8.9µM	28µM	i	6.3	i	i	24	30	Pol kappa inh-2=17
Cc1cc[n+](CC#N)cc1	i	nt	i	nt	nt	nt	nt	nt	nt	nt	nt
CCc1nnc(NC(=O)c2cc(-c3ccco3)nc3ccccc23)s1	25µM	i	1.3µM	8.9µM	16µM	i	20	i	i	?	76
O=C(NC1CCC(O)CC1)c1cc(-c2ccco2)nc2ccccc12 (stereo not given)	?	i	35µM	13µM	25µM	?	28	i	i	67	76	POLB valid=84
COc1ccccc1/C=c1\sc2nc(-c3ccco3)nn2c1=O	32µM	?	18µM	10µM	8.9µM	i	28	i	i	42	19	POLB valid=95
Cc1oc(-c2ccc(F)cc2)cc1-c1nn2c(-c3ccoc3C)nnc2s1	28µM	i	7.9µM	3.5µM	7.9µM	i	?	i	i	?	76
CC1=CC2=NC(=O)/C(=C\c3cc(C)n(-c4ccccc4F)c3C)C(=N)N2O1	i	i	i	i	i	i	nt	nt	nt	nt	nt
COc1ccc2nc(-c3ccc(N)cc3)[nH]c2c1	i	i	?	?	i	i	nt	nt	nt	nt	nt
O=c1[nH]c(=S)[nH]c2n[nH]nc12	i	nt	i	nt	nt	nt	nt	nt	nt	nt	nt
C=C(C)CCOC(=O)C(CC(=O)O)NCc1ccco1 (stereo not given)	?	i	i	8.9µM	11µM	i	35	i	i	nt	27	Pol kappa inh-2=19
Cc1ccc(C(CCN(Cc2ccccc2)C(=O)c2ccco2)c2ccco2)cc1 (stereo not given)	50µM	?	20µM	10µM	18µM	i	16	i	i	nt	85
O=C(CCCn1c(SCC(=O)c2ccc(O)c(O)c2)nc2ccccc2c1=O)NCC1CCCO1 (stereo not given)	20µM	i	14µM	7.9µM	20µM	i	10	i	i	nt	60
C[C@H](NC(=O)OC(C)(C)C)C(=O)c1ccco1	i	nt	i	nt	nt	nt	nt	nt	nt	nt	nt
CCOc1ccc(/C=C\c2nc(O)c([N+](=O)[O-])c(=O)[nH]2)cc1OCC	i	i	i	i	i	i	nt	nt	nt	nt	nt
COc1ccc(-c2nc3c(=O)n(C)c(=O)nc-3n(C)n2)cc1	i	nt	i	nt	nt	nt	nt	nt	nt	nt	nt
CN(c1ccccc1)S(=O)(=O)c1cccc(C(=O)OCC(=O)NCc2ccco2)c1	i	i	i	i	i	i	nt	nt	nt	nt	nt
Cc1nnc(NC(=O)C2CC(=O)N(c3ccc4c(c3)OCCO4)C2)s1 (stereo not given)	i	i	?	nt	i	i	nt	nt	nt	nt	nt
Cc1ccc2nc(/C(C#N)=C/c3ccc(-c4cccc([N+](=O)[O-])c4)o3)[nH]c2c1	i	i	10µM	5µM	?	i	5.6	i	i	?	76
CC[C@H](C)[C@H](NC(=O)[C@H](CC(C)C)NC(=O)[C@H](CC(N)=O)NC(=O)[C@@H](NC(=O)[C@@H](N)Cc1ccc(O)cc1)[C@@H](C)CC)C(=O)N[C@@H](Cc1ccc(O)cc1)C(=O)N[C@@H](CCCN=C(N)N)C(=O)N[C@@H](CC(C)C)C(=O)N[C@@H](CCCN=C(N)N)C(=O)N[C@@H](Cc1ccc(O)cc1)C(N)=O	i	i	nt	nt	nt	nt	nt	nt	nt	nt	nt
COc1c(O)cc2c(c1O)[C@@H]1O[C@H](CO)[C@@H](O)[C@H](O)[C@H]1OC2=O	i	i	i	i	i	i	nt	nt	nt	nt	nt
SMILES	Pol kappa inh-1	KAT2A inh	Pol iota inh	Pol beta inh-1	Pol eta inh-1	GLS inhibitor	Pol beta inh-2	Klenow inh	HIV RT inh	Pol iota confirm	Pol eta inh-2	others
COc1ccc(N2CCN(C(=O)Cc3ccc(S(=O)(=O)N4CCOCC4)s3)CC2)cc1	79µM	i	20µM	13µM	20µM	i	32	i	i	42	48	POLB valid=83
COc1cc(C(=S)N2CCN(c3ccccc3Cl)CC2)cc(O)c1O	71µM	i	?	10µM	20µM	i	2.5	i	i	nt	76
CC(/C=N/NC(=O)c1cc(-c2ccc(C)s2)[nH]n1)=C\c1ccccc1	i	i	i	i	i	i	nt	nt	nt	nt	nt
CN(C)c1ccc(CCC2C=Cc3ccccc32)cc1 (stereo not given)	i	nt	i	nt	nt	nt	nt	nt	nt	nt	nt
Cn1c(SCC(=O)Nc2cccc(C(=O)O)c2)nnc1-c1cc2cc(Br)ccc2o1	i	i	?	?	?	i	nt	nt	nt	?	?
O=C(COC(=O)C1CC(=O)N(Cc2ccccc2)C1)c1ccc(Br)cc1 (stereo not given)	i	i	i	i	i	i	nt	nt	nt	nt	nt
O=C(CC1Sc2ccccc2NC1=O)Nc1cccc(C(=O)O)c1 (stereo not given)	35µM	i	50µM	20µM	6.3µM	i	28	i	i	42	7.6	POLB valid=i

Screening data (PubChem)
